Source: PubChem BioAssay
sEH inh: soluble epoxide hydrolase (human) inhibition; inhibition, % at 2 µM; 91,000 compounds, 0.34% hits; recombinant human sEH enzymatic activity assay; AID 707; in the data active means inhibition above about 80%
CYP2C19 inh: blocks human cytochrome P450 2C19; CYP2C19 Supersomes, luciferin-H EGE luminescence, 30 min; AID 778; 96,000 compounds, 21% hits; inhibition, % at 5 µM;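 active means CYP2C19 inhibition above a set limit at 5 µM in the primary screen, cut at about 50% in these data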;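 further: plate controls were negative control wells for no effect and 2.5 mM tranylcypromine positive control for full effect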
Target sequence (P33261 whole entry, looked up): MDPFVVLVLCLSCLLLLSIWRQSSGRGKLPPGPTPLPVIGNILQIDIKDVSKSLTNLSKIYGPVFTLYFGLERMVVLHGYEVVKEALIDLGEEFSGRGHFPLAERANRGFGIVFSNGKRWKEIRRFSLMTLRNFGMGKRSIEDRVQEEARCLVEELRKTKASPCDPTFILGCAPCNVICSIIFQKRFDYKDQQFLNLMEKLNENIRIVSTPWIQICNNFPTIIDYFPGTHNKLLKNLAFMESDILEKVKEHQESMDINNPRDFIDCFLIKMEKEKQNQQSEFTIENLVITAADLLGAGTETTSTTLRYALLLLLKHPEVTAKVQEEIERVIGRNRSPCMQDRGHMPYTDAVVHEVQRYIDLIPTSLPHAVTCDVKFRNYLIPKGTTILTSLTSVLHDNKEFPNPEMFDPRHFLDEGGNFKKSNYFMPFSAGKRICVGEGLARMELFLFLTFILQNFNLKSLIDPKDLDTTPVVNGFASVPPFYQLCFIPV
CYP2C9 inhib: blocks human cytochrome P450 2C9 | 96,000 compounds, 20% hits | CYP2C9 Supersomes, luciferin-H conversion, luminescence | inhibition, % at 5 µM;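 active means blocking of liver enzyme CYP2C9 beyond about 50% at 5 µM, limit read from the data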
sEH act: increases human soluble epoxide hydrolase activity; P34913; purified human sEH enzymatic activity, activator screen; activation, % at 2 µM; 91,000 compounds, 0.04% hits; in the data active means activation above about 37%
CYP2C9 activ: activators of human CYP2C9. activation factor at 5 µM. P11712. AID 1024. recombinant CYP2C9, luciferin-H conversion, luminescence; hits give high values; factor 1 = untreated enzyme, 0 = blocked. 96,000 compounds, 1.4% hits;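 active means activation factor of 2 or more for CYP2C9 at a 5 µM dose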;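 further: 0 = sulfaphenazole-blocked wells and 1 = vehicle-only wells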
CYP2C19 act: activators of human cytochrome P450 2C19 | recombinant CYP2C19, luciferin-H EGE luminescence; hits give high values; 0 = fully inhibited enzyme, 1 = untreated enzyme | activation factor at 5 µM | 96,000 tested, under 10 active | AID 1025;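 active means activation factor of at least 2 at 5 µM in the primary screen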;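 further: 0 = wells with 2.5 mM tranylcypromine and 1 = vehicle-only wells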
* marks the source's active call; other numbers are inactive results; · = no result shown. A selection: hits, their analogues and other compounds. The true share with any hit is near 27%.

SMILES	sEH inh	CYP2C19 inh	CYP2C9 inhib	sEH act	CYP2C9 activ	CYP2C19 act
COc1cc(NC(=O)CSc2ccc3c(c2)OCCO3)cc(OC)c1OC	-0.5	25.5	18.9	1.7	0.8	0.7
CC(CN(C)Cc1ccccc1)OC(=O)c1ccc2c(c1)OCCO2 (stereo not drawn)	·	29.7	30.0	·	0.7	0.7
CCS(=O)(=O)Nc1cccc(C2=NN(S(=O)(=O)c3ccccc3)C(c3cccs3)C2)c1 (stereo not drawn)	2.6	50.2*	66.9*	1.5	0.3	0.5
COc1ccc(NC(=O)c2cccnc2N2CCCC2)cc1	3.1	-5.1	94.1*	-2.6	0.1	1.1
COc1ccc(C(=O)Nn2c(SCc3ccc([N+](=O)[O-])cc3)nc3ccccc3c2=O)cc1	22.1	33.8	84.3*	-18.9	0.2	0.7
CCCCn1c(C(C)NC(=O)COC)nc2ccccc21 (stereo not drawn)	15.1	·	·	-16.7	·	·
CC(NC(=O)Cn1nc(-c2ccccc2)c2ccccc2c1=O)c1ccccc1 (stereo not drawn)	-2.9	88.6*	24.7	6.5	0.8	0.1
Cc1cccc(OC(=O)C2C(c3ccccc3)C(C(=O)O)C2c2ccccc2)c1 (stereo not drawn)	11.9	10.0	59.3*	-13.9	0.4	0.9
CCOC(=O)c1c(NC(=O)CSc2nc(C)cc(C)c2C#N)sc(C(C)=O)c1C	3.4	23.6	18.1	-5.4	0.8	0.8
CCOc1ccc(=O)n(-c2ccccc2)n1	14.4	·	·	-13.9	·	·
O=C(CCn1cccc1)Nc1ccc(F)cc1	9.7	61.5*	33.2	-10.9	0.7	0.4
CC1=C(C(=O)OCc2ccccc2)C(c2ccco2)C2=C(CC(C)(C)CC2=O)N1 (stereo not drawn)	2.1	62.7*	67.4*	0.9	0.3	0.4
Cc1sc(=NC(=O)c2ccco2)n(C)c1-c1ccccc1	-1.9	40.5	65.2*	0.7	0.3	0.6
COc1ccc(C(=O)c2c(C(F)(F)F)oc3c2C(=O)c2ccccc2C3=O)cc1	6.2	75.2*	78.3*	-4.0	0.2	0.2
COC(=O)Oc1ccc(/C=N/NC(=O)CN(c2ccccc2Cl)S(C)(=O)=O)cc1OC	-13.8	33.7	62.8*	13.5	0.4	0.7
CC(C)N(Cc1nc2ccccc2[nH]1)C(C)C	·	1.2	5.9	·	0.9	1
C/C(CC(=O)NCc1ccco1)=N\NC(=O)C(c1ccccc1)c1ccccc1	-3.8	5.9	50.8*	6.8	0.5	0.9
O=C(O)CN1C(=O)CC(Cc2ccc(Cl)cc2)C1=O (stereo not drawn)	-10.4	0.3	7.4	11.9	0.9	1
COc1cc2c(cc1OC)CN(C(=O)COc1ccc(C)c(C)c1)CC2	-18.5	72.4*	62.4*	17.1	0.4	0.3
CCOc1ccccc1N(CC(=O)NC(C)(C)C)C(=O)Cn1nnc(-c2ccc(C)o2)n1	-1.2	32.2	25.2	1.3	0.7	0.7
O=C(C1CCCN(S(=O)(=O)c2ccccc2)C1)N1CCN(c2ncccn2)CC1 (stereo not drawn)	0.8	·	·	-2.6	·	·
CCOC(=O)c1c(C)[nH]c(C(=O)OCC(=O)N2c3ccccc3CC2C)c1C (stereo not drawn)	1.4	-7.8	-4.2	-1.9	1	1.1
O=C1CC(=O)N(CCc2ccc(F)cc2)C(=O)N1	0.4	0.5	14.4	-0.7	0.9	1
Cc1cccc(-c2nnc(SCc3ccc(C#N)cc3)n2Cc2ccco2)c1	-2.6	42.0	35.3	3.9	0.6	0.6
O=C(C1CC1)N1CCc2cc(Br)cc(S(=O)(=O)NCc3ccc4c(c3)OCO4)c21	·	66.8*	13.8	·	0.9	0.3
SMILES	sEH inh	CYP2C19 inh	CYP2C9 inhib	sEH act	CYP2C9 activ	CYP2C19 act
O=C(NCc1ccc(F)cc1)c1cnc(-c2ccccn2)nc1C(F)(F)F	-0.8	-1.4	13.8	-1.5	0.9	1
CCOC(=O)c1nnn(-c2nonc2N)c1-c1ccc(OCC)cc1	4.3	99.2*	88.8*	-2.4	0.1	0
O=C(CN1CCC(n2nnc3cc(C(F)(F)F)ccc32)CC1)Nc1ccc2c(c1)CCC2	15.6	53.5*	78.7*	-14.3	0.2	0.5
CCOc1ccc(NC(=O)c2cccc(OC(=S)N3CCC(C)CC3)c2)cc1	69.5	93.5*	73.9*	-69.9	0.3	0.1
COc1ccc(NC(=O)NCCCN2CCCC2=O)c(OC)c1	-1.0	53.8*	8.6	1.1	0.9	0.5
COc1cc(-c2nc3cnccc3n2C)cc(OC)c1OC	·	-6.5	1.5	·	1	1.1
O=C(CN1CCOc2ccccc21)NCc1ccco1	-8.4	46.2	40.9	7.0	0.6	0.5
COc1ccc(N2CC(C(=O)Nc3ccccc3C(=O)NCc3ccco3)CC2=O)cc1 (stereo not drawn)	-9.4	65.8*	84.2*	8.6	0.2	0.3
CN(C)c1ncc(S(=O)(=O)c2ccccc2)c(-c2ccccc2Cl)n1	14.4	76.4*	31.8	-16.6	0.7	0.2
Cc1ccc(C2C(C#N)=C(N)N(c3ncn[nH]3)C3=C2C(=O)CC(C)(C)C3)cc1 (stereo not drawn)	-13.3	28.2	64.9*	11.3	0.4	0.7
CCN1CCN(C(c2cc(OC)c(OC)c(OC)c2)c2nnnn2C(C)C)CC1 (stereo not drawn)	5.0	7.2	-5.5	-3.4	1.1	0.9
Cc1ccccc1C(=O)NC(=S)Nc1sc2c(c1C#N)CCC(C)C2 (stereo not drawn)	9.8	33.7	62.8*	-7.5	0.4	0.7
O=C1/C(=C/c2ccccc2)NC(=S)N1C(c1ccccc1)c1ccccc1	-10.9	14.9	59.6*	14.3	0.4	0.9
COc1cc(CNCc2cccs2)ccc1OCc1ccccc1	-0.5	66.6*	15.4	3.7	0.8	0.3
Cc1c(C(=O)NC(C)CN2CCCCC2)oc2ccccc12 (stereo not drawn)	-4.2	3.0	-2.5	7.6	1	1
OC(COc1ccc2c(c1)CCC2)Cn1cnc2ccccc21 (stereo not drawn)	5.0	10.1	8.7	-0.2	0.9	0.9
CC(=O)N1CCN(c2ccccc2NC(=O)COc2ccc(Br)cc2)CC1	2.3	30.3	38.5	-3.4	0.6	0.7
COc1cccc(C(=O)OCC(=O)Nc2ccccc2N2CCOCC2)c1	8.3	38.9	50.8*	-7.7	0.5	0.6
O=C(NCCN1CCCC1)c1cc(-c2ccncc2)nc2ccc(S(=O)(=O)N3CCOCC3)cc12	·	40.0	32.0	·	0.7	0.6
Cc1c(NC(=O)c2cc(-c3cccs3)on2)c(=O)n(-c2ccccc2)n1C	·	6.6	10.1	·	0.9	0.9
Cc1cccc2cc(CN(CCN3CCOCC3)C(=O)NCc3ccccc3)c(=O)[nH]c12	0.8	28.0	17.1	-3.7	0.8	0.7
O=C(Cn1cc2c(n1)CCCC2)N1CCc2ccccc21	·	9.5	27.4	·	0.7	0.9
c1ccc2[nH]c(SN3CCOCC3)nc2c1	-4.6	-16.6	-11.5	4.1	1.1	1.2
COC(=O)c1cc2ccsc2n1CC(=O)Nc1cc(Cl)ccc1OC	10.4	50.8*	35.5	-7.9	0.6	0.5
COc1ccc(-c2nnc(SCc3ncc(-c4ccccc4)o3)o2)cc1	-12.8	86.7*	28.5	14.7	0.7	0.1
CN1CCC(OC(=O)COc2ccc(C(C)(C)C)cc2)CC1	11.0	5.5	4.1	-11.3	1	0.9
